Only some compounds are listed: those with a hit (about 2.1% of all), similar ones and a draw of the others.
U2OS ROS induce – ROS inducers in U2OS cancer cells, primary screen, cell-based, H2DCF-DA fluorescence; U2OS ROS induction; ROS induction (% of piperlongumine), % at 10 µM; 2% of 46,000 active; in the data active = ROS induction above about 79%, passing the limit was not always enough;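 also: 0% = DMSO vehicle median and 100% = reference compound median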
YB-1 expr inh – inhibitors of YB-1 gene expression, primary screen, cell-based, fluorescence | U2OS, qRT-PCR YB-1 vs CDIP delta delta Cp, 16 h; hits give high values; zero = DMSO, each unit about twofold | delta delta Cp (YB-1 minus CDIP) (concentration not given with the values) | 0.37% of 30,000 active | AID 434959, 2010;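 active = delta delta Cp rounded down to an integer at or above 3, about 3 SD of DMSO wells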;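 also: higher means less YB-1 transcript or more CDIP transcript relative to DMSO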
Numbers without * were called inactive; . = no result given.

SMILES | U2OS ROS induce | YB-1 expr inh
C=CS(=O)(=O)c1ccc(OC)c(N)c1 | 27.4 | 0.441
CCOC(=O)c1c(N)n[nH]c1C | 3.7 | .
COc1ccc(/C=C2/NC(=O)NC2=O)cc1 | -21.6 | .
FC(F)(F)c1cc(-c2ccccc2)nc2c(-c3ccccc3)cnn12 | 13.8 | .
N#Cc1c(C(F)(F)F)cc(-c2cccs2)nc1SCC(=O)c1ccccc1 | 746.9* | .
Cc1ccc(-c2nnc3c4ccccc4c(C)nn23)cc1S(=O)(=O)NC(C)c1ccccc1 (stereo unspecified) | -4.1 | .
COCCOC(=O)N1C(=O)[C@@]2(c3ccccc31)[C@H](C(=O)N1CCc3cc(OC)c(OC)cc3C1)[C@H]1C(=O)O[C@H](c3ccccc3)[C@H](c3ccccc3)N1[C@@H]2c1ccccc1OCCO | 120.6* | 0.656
COc1ccc(S(=O)(=O)Nc2cccc3c2O[C@@H](CN(C)Cc2ccc(-c4ccccc4)cc2)[C@@H](C)CN([C@@H](C)CO)C3=O)cc1 | 47.1 | -0.519
c1ccc(CCSc2nnc3sc4ccccc4n23)cc1 | 9.1 | .
Cc1nc(C(F)(F)F)ccc1C(=O)Oc1ccccc1N1CCCCC1 | -9.7 | .
CC12C=CC(=O)C=C1CCC1C2=CCC2(C)C1CC[C@@H]2C(=O)CN1CCN(c2cc(N3CCCC3)nc(N3CCCC3)n2)CC1 (stereo partly specified) | 174.1* | -0.238
COc1cccc(-c2cnc3c(c2)C(=O)N([C@H](C)CO)C[C@H](C)[C@H](CN(C)C(=O)Nc2cccc4ccccc24)O3)c1 | 93.3* | 0.4
Nc1ccc(S(=O)(=O)NC2CCCCC2)cc1 | -13.6 | .
COc1cccc(C(=O)Nc2ccc(NC(=O)C3CCCCC3C(=O)O)cc2)c1 (stereo unspecified) | 24.4 | .
C[C@@H]1CCCCO[C@@H](CN(C)C(=O)Nc2ccccc2)[C@@H](C)CN([C@H](C)CO)C(=O)c2cc(NS(=O)(=O)c3ccccc3)ccc2O1 | 2.4 | -0.957
O=C1NC(=O)N(c2ccccc2F)C(=O)/C1=C/c1cn(CC(=O)N2CCCC2)c2ccccc12 | 99.6* | .
COC(=O)c1[nH]nc2c1C(=O)N(c1ccc(F)cc1)C2=O | 260.1* | .
C=CCNC(=O)c1cc2c(=O)n3ccccc3nc2n(CCC)c1=N | 55.6 | .
N#Cc1c(C(F)(F)F)cc(-c2ccccc2)nc1SCC(=O)N1CCCCC1 | 14.3 | .
Cc1ccc2nc(C)nc(-c3ccccc3)c2c1 | 29.7 | .
COc1ccc2[nH]c3c(=O)n(Cc4ccc(C(=O)NC5CC5)cc4)c(=S)[nH]c3c2c1 | 10.7 | .
Cc1c(-c2cc(NC(=O)c3ccccc3)n[nH]2)sc2ccc(Cl)cc12 | 56.3 | .
COc1ccc2c(c1)C(=O)/C(=C/c1ccc(N(C)C)cc1)CC2 | 121.9* | .
O=C(NCCCc1nc2ccccc2n1CCCOc1ccccc1)c1ccco1 | -1.3 | .
O=c1cc(C(F)(F)F)nc2c(-c3ccccc3)c(C(F)(F)F)[nH]n12 | -11.1 | .
SMILES | U2OS ROS induce | YB-1 expr inh
N#CC(C(=O)C(F)(F)F)c1nc2ccccc2[nH]1 (stereo unspecified) | -10.4 | .
C[C@@H]1CN([C@H](C)CO)C(=O)c2cccc(NC(=O)c3ccc(-c4nccs4)cc3)c2O[C@H]1CN(C)Cc1ccc(C(=O)O)cc1 | 7.9 | -0.409
CC(=O)N1CCN(c2nc3ccc(Cl)cc3s2)CC1 | 20.4 | 0.0496
CC1(C)CC(=O)C2=C(C1)N(Cc1ccc(F)cc1)C(=O)C2(NC(=O)c1cccnc1)C(F)(F)F (stereo unspecified) | -10.7 | .
CO[C@H]1C[C@@H]2CC[C@@H](C)[C@@](O)(O2)C(=O)C(=O)N2CCCC[C@H]2C(=O)O[C@H]([C@H](C)C[C@@H]2CC[C@@H](O)[C@H](OC)C2)CC(=O)[C@H](C)/C=C(\C)[C@@H](O)[C@@H](OC)C(=O)[C@H](C)C[C@H](C)/C=C/C=C/C=C\1C | 98.4* | 1.05
COc1ccc(C#Cc2ccc3c(c2)[C@]2(C(=O)N3)[C@H](c3ccccc3OCCO)N3[C@H](c4ccccc4)[C@H](c4ccccc4)OC(=O)[C@H]3[C@@H]2C(=O)N2CCc3cc(OC)c(OC)cc3C2)cc1 | 63.7 | -0.178
CC(=O)Nc1ccccc1NC(=O)COc1ccc([N+](=O)[O-])cc1 | -10.4 | .
C[C@@H]1CN([C@H](C)CO)C(=O)Cc2cc(NC(=O)Nc3ccc4c(c3)OCO4)ccc2O[C@@H]1CN(C)CC1CCCCC1 | 4.3 | -0.632
COC(=O)c1cccc(C(=O)Nc2ccc(F)cc2)n1 | 6.2 | 0.437
Cn1c(/C=C/C=C/N2CCCC2)nc2ccccc2c1=O | 7.7 | -0.407
C[C@@H]1CCCCO[C@@H](CN(C)C(=O)Nc2ccc(C(F)(F)F)cc2)[C@@H](C)CN([C@H](C)CO)C(=O)c2cc(NS(=O)(=O)c3ccc(F)cc3)ccc2O1 | 81.9* | 0.482
Fc1ccc(-c2nc(-c3ccc(C(F)(F)F)cc3)no2)c(Cl)c1 | -9.3 | .
C[C@H]1CN([C@@H](C)CO)C(=O)Cc2cc(NC(=O)Nc3ccccc3)ccc2O[C@@H]1CN(C)CC1CCCCC1 | 2.2 | 0.286
C[C@@H]1CN([C@H](C)CO)C(=O)c2cc(NC(=O)Nc3ccc(C(F)(F)F)cc3)ccc2O[C@H]1CN(C)C(=O)Nc1ccc2c(c1)OCO2 | -8.6 | -0.353
CC(=O)N(CCN(C)C)c1nc2cc(C)cc(C)c2s1 | -16.3 | .
COc1ccc(-n2nnc3c(SCC(=O)Nc4cccc(C(F)(F)F)c4)ncnc32)cc1 | 261.3* | .
COc1cc(C2C(C#N)=C(C)Nc3oc(C)nc32)ccc1OCCN1CCOCC1 (stereo unspecified) | 115.7* | -0.627
COc1ccccc1N1CCN(S(=O)(=O)Cc2ccccc2)CC1 | -3.5 | .

Screening results as filed in PubChem BioAssay.
